# According to PubChem BioAssay (Tox21):
# Inconclusive results are not listed. Where a call stands in place of a potency, no number is given. Activity calls are given as the source filed them. Calls follow the shape of the dose curve; as a rule, active = well fitted cell-killing curve with a large enough effect in the repeat runs; inconclusive = weak or mixed curves, or effect the other way; inactive = no such curve, though single readings can be large or run the other way.
# Experiment: qHTS assay to identify small molecule antagonists of the glucocorticoid receptor (GR) signaling pathway - cell viability counter screen (AID 720693); also: nearly all actives have a fitted effect of over 55% in size
# Settings: GR-bla HeLa viability, CellTiter-Glo luminescence, 18 h, with 5 nM dexamethasone present; series mostly up to 58.5 µM
# Potency is read from the fitted curve at half-maximal effect.
row,SMILES,Potency
1,CC(COc1ccccc1)NC(C)C(O)c1ccc(O)cc1 (stereo not drawn),inactive
2,CC1=C(C)C(=O)C(C(CCCCCC(=O)O)c2ccccc2)=C(C)C1=O (stereo not drawn),inactive
3,C[Si](C)(C)O[Si](C)(C)O[Si](C)(C)C,inactive
4,O=C(O)CNc1ccccc1,inactive
5,CCCCCCCCCCCC(=O)OCC,inactive
6,Clc1nc2ccccc2nc1Cl,inactive
7,O=[N+]([O-])c1ccc(Cl)cc1Cl,inactive
8,CC(C(=O)O)c1ccc(/C=C2\CCCCC2=O)cc1 (stereo not drawn),inactive
9,CCCC1CCCC(=O)O1 (stereo not drawn),inactive
10,CC(O)C(C)O (stereo not drawn),inactive
11,COc1ccc(/C=C/c2cc(OC)cc(=O)o2)cc1,inactive
12,O=C(O)c1cc(C(=O)O)cc([N+](=O)[O-])c1,inactive
13,O=C(NC1CCN(CCc2c[nH]c3ccccc23)CC1)c1ccccc1,inactive
14,CC(=O)c1ccc(Cl)c(Cl)c1Cl,inactive
15,OCCCO,inactive
16,Cc1ccc2c(Cl)cc(Cl)c(O)c2n1,23.9 µM (active)
17,COc1ccc(/C=C/S(=O)(=O)NC(=O)c2ccc(C)cc2Cl)cc1,inactive
18,OCCc1ccncc1,inactive
19,CCOc1ccc(NC(C)=O)cc1N,inactive
20,C=CC(=O)OCCCCCCCCCC,inactive
21,CC(CCl)OC(C)CCl (stereo not drawn),inactive
22,Nc1ccc(-c2ccc(F)cc2)cc1,inactive
23,CC(C)(C)c1ccc(CCC=O)cc1,inactive
24,CCC[Si](OC)(OC)OC,inactive
25,Nc1cccc2c(=O)[nH][nH]c(=O)c12,inactive
26,C/C(=C\C(C)CC(C)CC(C)C)C1CC(=O)OC1=O (stereo not drawn),inactive
27,CCCCCCCCCCCCCCCCN,inactive
28,O=C(O)c1ccc2cc(O)ccc2c1,inactive
